TDP1 cell CPT: growth inhibition of DT40 Tdp1-/-;hTDP1 cells with camptothecin (screen for TDP1 inhibitors); AID 686979; 420,000 tested, 12% active; Potency, µM (top dose mostly 46.2 µM), for the others: top-dose activity change, negative = growth inhibition, actives largely listed as inhibitors; chicken DT40 Tdp1-/-;hTDP1 cells + 20 nM CPT, ATP luminescence, 48 h; note: nearly all actives have a fitted effect of over 55% in size
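Chicken DT40 Tdp1-/- cells stably complemented with human TDP1 were seeded at 400 cells/well in medium containing 20 nM camptothecin, exposed to pin-transferred compounds, and grown at 37 °C for at least 48 hr. Viability was read as ATP luminescence.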
ELG1 DNA repair: ELG1-dependent DNA repair inhibition; Potency, µM (titrated, usually from 46.1 µM), for inactives: at the highest dose activity change, negative = inhibition, usual class: inhibitors; 330,000 tested, 2.3% active; HEK293T ELG1-luciferase reporter, luminescence, 16 h; DNA damage induced by 5-fluorouridine; note: nearly all actives have a fitted effect of over 55% in size
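DMSO vehicle served as the neutral condition. Each well held 2,000 cells given 5-fluorouridine plus compound; after 16 hr at 37 °C/5% CO2, ONE-Glo was added and luciferase measured 30 min later.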
RORgamma inh: inhibitors of mouse ROR gamma transcriptional activity. P51450. Drosophila S2 Gal4-RORgamma UAS-luciferase reporter, 20 h. Potency, µM (top dose mostly 53.6 µM), without a hit: top-dose activity change, negative = inhibition, actives largely listed as inhibitors. 310,000 tested, 5.4% active; note: nearly all actives have a fitted effect of over 60% in size
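A Gal4/UAS one-hybrid system in insect cells: metallothionein-promoter Gal4–ROR gamma fusion plus Photinus luciferase reporter. Copper sulfate 700 uM final, 20 hr ambient incubation, luminescent detection after 10 min with reagent.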
DT40 TDP1 no CPT: qHTS for Inhibitors of human tyrosyl-DNA phosphodiesterase 1 (TDP1): qHTS in cells in absence of CPT. 420,000 tested, 15% active. Potency, µM (top dose mostly 46.2 µM), for the others: top-dose activity change, negative = growth inhibition, actives largely listed as inhibitors. DT40 Tdp1-/- hTDP1 cells, no CPT, ATP luminescence, 48 h; note: nearly all actives have a fitted effect of over 55% in size
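Cells were dispensed at 400 per well, compounds added by pin tool, plates incubated ≥48 hr at 37 °C, then CellTiter-Glo added for 30 min at room temperature before luminescence reading. Line: DT40 Tdp1-/- complemented with hTDP1; camptothecin omitted.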
12-LOX inh: blocks human arachidonate 12S-lipoxygenase; P18054; purified 12hLO, xylenol orange hydroperoxide absorbance; Potency, µM (top dose mostly 108 µM), for the others: at the highest dose activity change, negative = inhibition, hits mostly inhibitors; 580,000 tested, 1.1% active; AID 1671190
Target sequence (P18054 whole entry, looked up): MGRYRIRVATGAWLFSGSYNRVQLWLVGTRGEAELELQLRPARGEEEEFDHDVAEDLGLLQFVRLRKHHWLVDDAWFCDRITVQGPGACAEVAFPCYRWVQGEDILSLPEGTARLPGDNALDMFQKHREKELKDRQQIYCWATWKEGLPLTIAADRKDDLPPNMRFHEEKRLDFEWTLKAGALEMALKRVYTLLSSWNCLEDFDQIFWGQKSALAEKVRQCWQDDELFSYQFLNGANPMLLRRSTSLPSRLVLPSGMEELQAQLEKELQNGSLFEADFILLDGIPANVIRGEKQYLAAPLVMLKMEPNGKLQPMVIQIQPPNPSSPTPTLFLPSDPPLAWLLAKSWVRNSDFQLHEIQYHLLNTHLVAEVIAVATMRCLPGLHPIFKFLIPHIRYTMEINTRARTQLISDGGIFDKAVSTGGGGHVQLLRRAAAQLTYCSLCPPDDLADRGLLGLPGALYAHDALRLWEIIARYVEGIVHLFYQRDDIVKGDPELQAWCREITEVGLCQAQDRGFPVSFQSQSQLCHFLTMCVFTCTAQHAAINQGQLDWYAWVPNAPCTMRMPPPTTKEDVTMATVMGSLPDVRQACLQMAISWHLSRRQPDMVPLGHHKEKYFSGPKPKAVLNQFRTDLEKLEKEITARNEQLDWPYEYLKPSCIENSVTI
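Purified human 12hLO at 150 nM in 25 mM Hepes, 0.01% Triton X-100, pH 7.0, preincubated 15 min at room temperature with compound. Reaction started with 40 uM arachidonic acid, 30 min at room temperature. Hydroperoxide measured by Fe-xylenol orange, 573/405 nm absorbance ratio.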
Gal4-VP16 FLuc: Gal4-VP16 reporter inhibition counter-screen | Drosophila S2 Gal4-VP16 UAS-luciferase, luminescence, 20 h | Potency, µM (doses to about 53.6 µM), without a hit: at the highest dose activity, negative = inhibition, actives largely listed as inhibitors | AID 2546 | 310,000 tested, 3.5% active;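 note: Gal4-VP16 expression switched on by copper sulfate through the metallothionein promoter; nearly all actives have a fitted effect of over 50% in size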
* marks the source's active call; other numbers are inactive results; ? = inconclusive; / = no result shown; [ ] = remark or other dose. This is a sample that favours compounds with a hit; in the whole collection about 15% have one here. Calls come from the whole dose curve; as a rule, active = well fitted curve in the direction sought with a large enough effect; inconclusive = small, poorly fitted or top-dose-only effect, or another doubt; inactive = no such curve, though single readings can be large; an effect the other way counts as inactive or inconclusive. % is set by controls: 0 for no effect and ±100 for the full control effect; potency is the fitted concentration of half-maximal effect.

SMILES	TDP1 cell CPT	ELG1 DNA repair	RORgamma inh	DT40 TDP1 no CPT	12-LOX inh	Gal4-VP16 FLuc
Cn1nc([N+](=O)[O-])nc1Sc1nnnn1-c1cccc(C(=O)O)c1	2%	0%	-1%	8%	-6%	-4%
CCOC(=O)c1ccc(NC(=O)c2nc[nH]c2C(=O)NC)cc1	-8%	?	10µM*	-22%	5%	-28%
O=C(NCc1ccccc1)c1c2c(nc3ccccc13)C(=O)N(C1CCCCC1)C2	16µM*	/	/	18µM*	-24%	/
Cc1ccccc1NC(=O)CCCSc1nc2ccccc2s1	?	16%	13µM*	?	2%	2.5µM*
CCCSc1ccc([C@@H]2[C@H]3C(=O)N(CC)C(=O)[C@H]3[C@]3(C(=O)OC)CCCN23)cc1OC	?	-1%	/	?	?	/
COc1ccc(Nc2nc3c(S(=O)(=O)c4ccccc4)nnn3c3ccc(Cl)cc23)c(OC)c1	-16%	/	/	-8%	-21%	/
O=C(NCc1cccnc1OCc1ccccc1)Nc1nnc(C2CC2)s1	/	/	/	/	56%	/
COc1cc(CNc2ccc(C(=O)O)cc2)cc(Br)c1OCC(=O)NC(C)(C)C	7%	-11%	-1%	?	-26%	-3%
COc1ccc(C2C(C#N)=C(SC)NC3=C2C(=O)CC(C)(C)C3)cc1 (stereo not drawn)	6.5µM*	-5%	?	8.2µM*	?	-11%
C=CC[C@H](CC(=O)NCCO)C(=O)N[C@H](COC(=O)[C@@H](CC=C)CC(=O)OC(C)(C)C)Cc1ccccc1	-18%	-12%	/	?	-1%	/
CCOC(=O)C1=C(C)N=c2s/c(=C/c3cccc([N+](=O)[O-])c3O)c(=O)n2C1c1cc(OC)c(OC)c(OC)c1 (stereo not drawn)	?	-6%	7%	7.3µM*	?	-15%
CC(=O)Nc1ccc(S(=O)(=O)N(Cc2cccnc2)Cc2cc3ccccc3[nH]c2=O)cc1	16µM*	-34%	-7%	18µM*	-3%	4%
O=C(c1nn(Cc2ccccc2)c(=O)c2ccccc12)N1CCCC1c1ccc2c(c1)OCCCO2 (stereo not drawn)	/	/	/	/	-2%	/
O=C(N/N=C/c1ccccc1Cl)C1CC1	26%	-1%	-15%	1%	18%	-17%
CCOC(=O)C1CCN(C(=O)Cn2ncn3nc(-c4ccco4)cc3c2=O)CC1	/	/	/	/	5%	/
COc1ccccc1C(NC(=O)Cc1ccccc1Cl)c1nccn1C (stereo not drawn)	/	/	/	/	36%	/
CC(=O)O[C@]1(C(C)=O)CC[C@H]2[C@@H]3C=C(C)C4=CC(=O)CC[C@]4(C)[C@@H]3CC[C@@]21C	/	/	/	/	34%[57.4 µM]	/
O=C(C1=C[C@@H](c2coc3ccccc3c2=O)C[C@@H](OCc2ccc(CO)cc2)O1)N1CCCCCCC1	12µM*	?	8%	?	/	-9%
O=C(CC(Nc1cccc(Cl)c1Cl)C(=O)O)c1ccccc1 (stereo not drawn)	-22%	14%	11µM*	12%	-5%	26%[10 µM]
CCNC(=S)NNC(=O)c1ccccc1Cl	0%	-2%	3.2µM*	-3%	19%	14µM*
Cn1c(=O)c2c(ncn2CC(=O)N2CCN(c3ccc([N+](=O)[O-])cc3)CC2)n(C)c1=O	5%	?	14%	?	?	-2%
COc1ccc(Cl)cc1NC(=O)Cn1c(=O)n(Cc2ccco2)c(=O)c2ccc(C(=O)NC3CCCC3)cc21	-8%	/	/	-11%	0%	/
Cc1ccc(C)c(N2CCN(C(=O)c3cnn(C(C)(C)C)c3C3CCN(C(=O)OC(C)(C)C)CC3)CC2)c1	18µM*	/	/	?	-10%	/
NC(N)=N/N=C(\N=Nc1ccccc1)c1ccc(Cl)cc1	13µM*	/	/	13µM*	?	/
CCCCn1nnnc1C(c1ccccc1)N1CCN(c2ccccn2)CC1 (stereo not drawn)	-46%	/	/	16µM*	0%	/
SMILES	TDP1 cell CPT	ELG1 DNA repair	RORgamma inh	DT40 TDP1 no CPT	12-LOX inh	Gal4-VP16 FLuc
Cc1cccc(N2C(=O)/C(=C\c3ccc(OC(F)F)cc3)c3ccccc3C2=O)c1	?	?	2%	?	-21%	0%
COc1ccc(NC(=O)c2oc3ccccc3c2NC(=O)c2cc(OC)c(OC)c(OC)c2)cc1	21µM*	/	/	12µM*	-1%	/
C=CCn1c(-c2cc(Cl)ccc2OC)n[nH]c1=S	3%	0%	11µM*	-3%	?	18µM*
CC(=O)NC1=NN(C(C)=O)C2(S1)C(=O)N(CC(C)C)c1ccc(Br)cc12 (stereo not drawn)	/	/	/	/	24%	/
COc1ccc(N2CCN(C(=O)CSc3ccc(C)cc3)CC2)cc1	-3%	-2%	3%	?	-18%	12%
Fc1ccccc1/C=N/Nc1ncnc2nc[nH]c12	-6%	?	?	-26%	14%	-2%
Cc1ccc(Nc2nc(N)nc(CN3CCc4ccccc4C3)n2)cc1	18µM*	-16%	?	?	7%	-11%
O=C(COc1cc(F)ccc1[N+](=O)[O-])Nc1ccc2c(c1)CCC2	/	/	/	/	15%	/
O=C(N/N=C/C(Br)=C/c1ccccc1)c1ccccc1[N+](=O)[O-]	13µM*	7%	26%	13µM*	-9%	5%
COC(=O)[C@@H](N)Cc1ccc(O)c(O)c1	27µM*	11%	-1%	?	?	-8%
COC(=O)C(C)N(C(=O)c1ccc(Cl)cc1)c1c(C)cccc1C (stereo not drawn)	15µM*	-1%	?	?	9%	-11%
CCCCCC(=O)NNC1CC(=O)N(c2ccccc2)C1=O (stereo not drawn)	0%	16%	-2%	-6%	221%	2%
CCOc1ccccc1N(CC(=O)N1CCN(Cc2ccccc2)CC1)S(=O)(=O)c1ccccc1	23µM*	/	/	8.2µM*	5%	/
CCc1ccc(NC(=O)CCCc2nnc3n(CC(C)C)c(=O)c4sccc4n23)cc1	21µM*	/	/	23µM*	0%	/
Cc1cc(C)c2c(n1)sc1c(N3CCN(C)CC3)ncnc12	?	?	-18%	13µM*	0%	-2%
COc1cccc(-n2cc(-c3ccc(F)cc3)[nH]c2=S)c1	?	?	1.3µM*	-16%	22µM*	?
CCn1c(SC(C)C(=O)Nc2ccnn2C(C)C)nnc1C1CC1 (stereo not drawn)	/	/	/	/	-25%	/
CC(C)c1ccc(/C=C/C(=O)Nc2nc3ccc([N+](=O)[O-])cc3s2)cc1	-1%	10%	-3%	-19%	-13%	-8%
